# A selection: hits, their analogues and other compounds. The true share with any hit is near 3.7%.
# TGFb SMAD3 inh: qHTS for Inhibitors of TGF-b; Potency, µM (highest dose often 46.1 µM), for inactives: at the top dose activity, negative = inhibition, most hits filed as inhibitors; HepG2 CAGA-GFP TGF-b/SMAD3 reporter, GFP fluorescence, 18 h; TGF-beta stimulated, 500 pg/mL final; 410,000 tested, 1.2% active; AID 588855, 2011; further: on the % scale 0 is the no-effect control and ±100 the full control effect; nearly all actives have a fitted effect of over 65% in size
#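 HEPG2 CAGA-GFP reporter cells (1000/well, DMEM with 1% FBS) received compounds, then recombinant TGF-beta at 500 pg/mL final for 18 hours at 37 degrees C. Per-cell GFP summed per well was normalised to unstimulated and stimulated DMSO controls before curve fitting.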
# GLP-1R agonist: qHTS of GLP-1 Receptor Agonists; HEK293 GLP-1R CRE-luciferase, luminescence, 4-6 h; cells express a hypersensitive GLP-1R form; 380,000 tested, 0.007% active; AID 624172, 2012; Potency, µM (doses to about 45.6 µM), inactives show at the highest dose activation, actives largely listed as activators; further: % of control where 0% means no effect
# Target sequence (P43220 whole entry, looked up): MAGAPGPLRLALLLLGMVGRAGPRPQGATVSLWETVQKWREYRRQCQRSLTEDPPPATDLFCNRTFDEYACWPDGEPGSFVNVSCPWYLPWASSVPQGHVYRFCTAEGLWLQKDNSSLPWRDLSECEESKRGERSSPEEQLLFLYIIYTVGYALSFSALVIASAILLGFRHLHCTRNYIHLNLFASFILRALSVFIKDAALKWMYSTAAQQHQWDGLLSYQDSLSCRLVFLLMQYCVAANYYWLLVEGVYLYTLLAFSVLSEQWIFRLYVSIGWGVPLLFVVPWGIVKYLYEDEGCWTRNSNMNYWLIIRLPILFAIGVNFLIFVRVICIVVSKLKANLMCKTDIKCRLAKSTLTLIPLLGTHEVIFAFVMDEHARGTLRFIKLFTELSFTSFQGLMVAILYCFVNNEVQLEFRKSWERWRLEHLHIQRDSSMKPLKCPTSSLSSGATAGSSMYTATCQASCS
# S2 tox: Viability Counterscreen for Primary qHTS for Inhibitors of ATXN expression | S2 cells (HEK-293 line with an ATXN2-luciferase reporter) viability, CellTiter-Fluor protease fluorescence, 24 h | Potency, µM (top dose mostly 56.7 µM), most hits filed as cytotoxic | 400,000 tested, 0.49% active; further: nearly all actives have a fitted effect of over 40% in size
# HepG2 viability: qHTS for Inhibitors of TGF-b: Cytotox Counterscreen; HepG2 CAGA-GFP viability, ATP luminescence, 18 h; Potency, µM (top dose mostly 46.1 µM), inactives show top-dose activity change, negative = cytotoxicity, hits mostly cytotoxic; 410,000 tested, 0.76% active
#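 HepG2 CAGA-GFP cells (1000/well, DMEM with 1% FBS) received compound, then TGF-beta at 500 pg/mL final, and were incubated 18 hours at 37 degrees C. Viability was read by CellTiter-Glo luminescence. Media-only wells were set as complete cell-killing and DMSO as no toxicity.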
# ATXN2 expr inh: Primary qHTS for Inhibitors of ATXN expression | HEK-293 ATXN2-luciferase reporter, luminescence, 24 h | Potency, µM (series often up to 57 µM), inactives show at the top dose activity change, negative = inhibition, most hits filed as inhibitors | 360,000 tested, 0.72% active; further: on the % scale 0 is the no-effect control and ±100 the full control effect; nearly all actives have a fitted effect of over 55% in size
#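 ATXN2-luciferase reporter cells (luciferase flanked by upstream and downstream ATXN2 gene portions) were treated 24 h at 37 °C with compounds at up to 57 uM. SteadyGlo luminescence gave expression; GF-AFC fluorescence gave viability.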
# GLP1R inv ag: qHTS of GLP-1 Receptor Inverse Agonists (Inhibition Mode). HEK293 GLP-1R CRE-luciferase, luminescence, 24 h; GLP-1R form is constitutively active. Potency, µM (top dose mostly 38.3 µM), without a hit: at the highest dose activity change, negative = inhibition, usual class: inhibitors. 410,000 tested, 1.6% active. AID 624417, 2012; further: on the % scale 0 is the no-effect control and ±100 the full control effect; nearly all actives have a fitted effect of over 55% in size
#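 Luminescence readout: a drop in cAMP-driven luciferase signal flags inverse agonism at a constitutively active GLP-1R stably expressed in HEK293. Compound exposure lasted 24 hr at 37 deg C, 5% CO2.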
# Starred values were filed as active, the others as inactive; i = inactive; ? = inconclusive; · = not tested or not shown. The call rests on the fitted dose curve; in most records, active means well fitted curve in the direction sought with a large enough effect; inconclusive means small, poorly fitted or top-dose-only effect, or another doubt; inactive means no such curve, though single readings can be large; an effect the other way counts as inactive or inconclusive. Potency means the concentration at half of the fitted maximal effect.
SMILES,TGFb SMAD3 inh,GLP-1R agonist,S2 tox,HepG2 viability,ATXN2 expr inh,GLP1R inv ag
C[C@H](O)[C@@H]1C(=O)N2CCc3c([nH]c4ccccc34)[C@@H]2C[C@@H]1N(C)C(=O)Nc1ccccc1,-4.1%,1.7%,i,-15.6%,20.0%,-25.2%
Cc1ccc(-c2cc(C(=O)N/N=C/c3ccccc3O)n[nH]2)o1,?,8.6%,?,-49.1%,20µM*,?
Cc1ccc(C(=O)C2CCN(C(=O)c3ccc(C)cc3)CC2)cc1,-21.5%,-7.2%,?,-8.6%,?,8.91µM*
Cc1c(C(=O)N(C)c2ccccc2)sc2nc(-c3ccc(F)cc3)cn12,?,·,·,-39.1%,·,-14.4%
COc1ccccc1NS(=O)(=O)c1cc([N+](=O)[O-])ccc1N/N=C/c1c[nH]c2ccccc12,-13.7%,0.3%,?,-46.5%,?,5.01µM*
O=C(NC(NC(=S)Nc1c(Cl)cccc1Cl)C(Cl)(Cl)Cl)c1cccc([N+](=O)[O-])c1 (stereo not given),-101.4%,-25.3%,i,-61.0%,-7.3%,5.01µM*
CCC[C@@H](CNC)NC[C@H](Cc1ccccc1)NCCCCc1ccccc1,?,-7.0%,·,-123.4%,25.1µM*,?
Cc1ccc(SCCC(=O)OCn2nnc3ccccc3c2=O)cc1,3.4%,3.7%,i,-12.2%,-17.0%,0.5%
C[N+]1(CC(=O)c2ccc(Oc3ccc(C(=O)C[N+]4(C)CCOCC4)cc3)cc2)CCOCC1,-6.3%,·,·,-6.3%,·,·
COc1ccc(-c2cn[nH]c2-c2ccc(OCc3ccccc3F)cc2O)cc1OC,15.8µM*,3.4%,?,-87.9%,?,?
O=C1c2[nH]nc(-c3ccccc3O)c2C(c2ccccc2F)N1Cc1cccnc1 (stereo not given),-14.9%,·,i,-35.5%,-8.4%,8.2%
COc1ccc(C(=O)NNC(=O)c2ccc3ccccc3n2)cc1,?,-1.2%,·,-12.5%,20µM*,?
O=C(c1ccc(CS(=O)Cc2ccc(Cl)cc2)o1)N1CCN(c2cccc(Cl)c2)CC1 (stereo not given),?,3.7%,i,-14.1%,-30.3%,?
COc1ccc(CCNC(=O)c2cnn3c2NC(=C2CC2)C=C3C(F)F)cc1OC,19.8%,·,·,-48.9%,·,·
CCOC(=O)C1(Cc2cccc(OC)c2)CCN(Cc2ccccc2OC)CC1,-0.6%,11.7%,i,-12.0%,-34.6%,?
COc1ccccc1NS(=O)(=O)c1cccc(C(=O)N/N=C/c2ccc([N+](=O)[O-])o2)c1,7.08µM*,-28.8%,?,-110.3%,?,-13.2%
CCCCNc1c(-c2ccc(OC)c(SC3CCCCC3)c2)nc2cnccn12,?,-10.7%,·,11.2µM*,?,?
O=C1NC(=O)[C@@H](c2cn3c4c(cccc24)CCC3)[C@H]1c1c[nH]c2ccccc12,·,·,·,·,-21.1%,·
c1coc(CNc2ncnc3c2nc2n3CCCC2)c1,-28.1%,·,·,-9.4%,·,·
CCc1ccccc1N1C(=O)N(CC(=O)c2ccc(Cl)cc2)c2ccccc2S1(=O)=O,-14.5%,-1.6%,i,4.0%,12.8%,-19.8%
CCOC(=O)C(=Cc1cc(=O)c(OC)co1)C(=O)OCC,7.08µM*,-6.6%,?,14.1µM*,?,?
CC(Cc1cccs1)NC(=O)Nc1cccc(Cl)c1 (stereo not given),-1.2%,2.0%,i,-16.0%,-11.9%,11.2µM*
CCN(CC)C(=O)[C@H]1CC(CC(=O)NCCC2=CCCCC2)C(=O)N2CCc3c([nH]c4ccc(OC)cc34)[C@]12C (stereo not given in full),?,-0.9%,i,4.7%,-7.6%,?
CCc1ccccc1Nc1ncnc2c1cnn2-c1ccc(Cl)cc1,1.1%,·,i,-17.4%,9.5%,?
O=C(C[C@@H]1C/C=C/CC[C@H](Cc2ccc(F)cc2)C(=O)O[C@H](c2ccccc2)CNC1=O)NCCO,-4.2%,7.3%,i,-7.5%,-0.5%,14.3%
C=C(CN(C)C)C(=O)c1ccc(OC2OC(COC(C)=O)C(OC(C)=O)C(OC(C)=O)C2OC(C)=O)cc1 (stereo not given),?,-21.3%,9.47µM*,-94.1%,?,?
